According to PubChem BioAssay (NCI):
Several values for one entry are separate records, joined by “and”; a condition that tells them apart may be missing. Identical values can stand only once. The panel holds about 83,000 compounds, 20% with a hit somewhere; the sample as a whole holds those more often.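 How to read the values: 0–100, growth inhibition (40 = 60% inhibited); 0, no net growth; -100 to 0, cell death (-40 = 40% of starting cells died; -100 = all dead).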 Activity calls are given as the source filed them. The calls were made as follows: active = growth percent below 10; inactive = the rest.

Key:
Test in all cases: NCI-60 one-dose screen, 48 h (100 = growth as untreated, 0 = no growth, -100 = all killed)
Settings in all cases: 10 µM unless noted
SR leukemia = test system: SR leukemia
RPMI-8226 leukemia = test system: RPMI-8226 leukemia
OVCAR-8 ovarian = test system: OVCAR-8 ovarian
OVCAR-5 ovarian = test system: OVCAR-5 ovarian
OVCAR-4 ovarian = test system: OVCAR-4 ovarian
SK-OV-3 ovarian = test system: SK-OV-3 ovarian
IGROV1 ovarian = test system: IGROV1 ovarian
OVCAR-3 ovarian = test system: OVCAR-3 ovarian
HS 578T breast = test system: HS 578T breast
NCI/ADR-RES ovarian = test system: NCI/ADR-RES ovarian
T-47D breast = test system: T-47D breast
BT-549 breast = test system: BT-549 breast
MDA-MB-435 melanoma = test system: MDA-MB-435 melanoma
SW-620 colon = test system: SW-620 colon
MCF7 breast = test system: MCF7 breast
HCT-116 colon = test system: HCT-116 colon
KM12 colon = test system: KM12 colon
HCC-2998 colon = test system: HCC-2998 colon

Measured: growth

CC12CCC(C(=O)CC1=O)C2(C)C (centres undefined)
inactive: SR leukemia 122% and 93% | RPMI-8226 leukemia 101% and 94.2% | OVCAR-8 ovarian 103% and 99.5% | OVCAR-5 ovarian 101% and 106% | OVCAR-4 ovarian 101% | SK-OV-3 ovarian 104% and 105% | IGROV1 ovarian 110% and 104% | OVCAR-3 ovarian 105% and 106% | HS 578T breast 108% and 120% | NCI/ADR-RES ovarian 111% and 103% | T-47D breast 105% and 93.4% | BT-549 breast 110% and 104% | MDA-MB-435 melanoma 106% and 110% | SW-620 colon 105% and 109% | MCF7 breast 103% and 98.4% | HCT-116 colon 106% and 97.1% | KM12 colon 108% and 101%

O=Nc1c(O)ccc2ccccc12
-3.35% (active) and 93% (inactive): OVCAR-8 ovarian
6.49% (active) and 81% (inactive): HCT-116 colon
-83.9% (active) and 116% (inactive): MDA-MB-435 melanoma
6.43% (active) and 97.7% (inactive): NCI/ADR-RES ovarian
inactive: SR leukemia 23.6% and 87.6% | RPMI-8226 leukemia 37.8% and 79.9% | OVCAR-5 ovarian 70.1% and 112% | OVCAR-4 ovarian 19% and 89% | SK-OV-3 ovarian 93.6% and 101% | IGROV1 ovarian 51.5% and 42% | HS 578T breast 54% and 112% | T-47D breast 15.5% and 76.1% | BT-549 breast 94.5% and 90.8% | SW-620 colon 27.5% and 83.9% | MCF7 breast 67.8% and 78.1% | KM12 colon 66.8% and 109%
1.11% (active) and 81% (inactive): OVCAR-3 ovarian

Cn1cc(-c2nc3c(F)cc4[nH]ncc4c3c3c2CCCC3)c(C(F)F)n1
inactive: RPMI-8226 leukemia 27.7% | OVCAR-8 ovarian 73% | OVCAR-5 ovarian 71.2% | OVCAR-4 ovarian 100% | SK-OV-3 ovarian 37.2% | IGROV1 ovarian 51.8% | OVCAR-3 ovarian 84.4% | HS 578T breast 40.4% | NCI/ADR-RES ovarian 77.9% | T-47D breast 50.8% | BT-549 breast 31.1% | MDA-MB-435 melanoma 27.1% | SW-620 colon 56.3% | MCF7 breast 46.5% | HCT-116 colon 39.7% | HCC-2998 colon 90.6% | KM12 colon 23.2%
active: SR leukemia -16.9%

O=C1C(=C(O)c2ccccc2)C(=O)c2ccccc21
inactive: SR leukemia 115% | RPMI-8226 leukemia 94.3% | OVCAR-8 ovarian 105% | OVCAR-5 ovarian 104% | OVCAR-4 ovarian 101% | SK-OV-3 ovarian 101% | IGROV1 ovarian 106% | OVCAR-3 ovarian 109% | HS 578T breast 120% | NCI/ADR-RES ovarian 108% | T-47D breast 103% | BT-549 breast 95.7% | MDA-MB-435 melanoma 103% | SW-620 colon 111% | MCF7 breast 102% | HCT-116 colon 102% | HCC-2998 colon 109% | KM12 colon 104%

CCNC(=S)n1nc(SC)c(C(=O)OCC)c1N
inactive: SR leukemia 89.2% | RPMI-8226 leukemia 110% | OVCAR-8 ovarian 110% | OVCAR-5 ovarian 84.8% | OVCAR-4 ovarian 96.7% | SK-OV-3 ovarian 94% | IGROV1 ovarian 90.6% | OVCAR-3 ovarian 97.7% | HS 578T breast 110% | NCI/ADR-RES ovarian 94.8% | T-47D breast 86.4% | BT-549 breast 95.3% | MDA-MB-435 melanoma 104% | SW-620 colon 102% | MCF7 breast 92% | HCT-116 colon 96.1% | HCC-2998 colon 116% | KM12 colon 97.5%

Cc1ccc(S(=O)(=O)OC[C@@]2(C)CC[C@]3(C)CC[C@]4(C)C(=CC[C@@H]5[C@@]6(C)CCCNC(C)(C)[C@@H]6CC[C@]54C)[C@@H]3C2)cc1
inactive: SK-OV-3 ovarian 75.2% | BT-549 breast 76.5%
active: SR leukemia -39.3% | RPMI-8226 leukemia -57.8% | OVCAR-8 ovarian -50.2% | OVCAR-5 ovarian -84% | OVCAR-4 ovarian -78.5% | IGROV1 ovarian -84.9% | OVCAR-3 ovarian -95.8% | HS 578T breast -20% | NCI/ADR-RES ovarian -65.8% | T-47D breast -82.8% | MDA-MB-435 melanoma -89.9% | SW-620 colon -81.9% | MCF7 breast -61.6% | HCT-116 colon -80.6% | HCC-2998 colon -92.3% | KM12 colon -91.7%

Cc1ccc2nc3ccccc3c(NCc3ccc(Cl)cc3)c2c1
inactive: OVCAR-8 ovarian 52.4% | OVCAR-5 ovarian 50.7% | OVCAR-4 ovarian 37.5% | SK-OV-3 ovarian 75.2% | IGROV1 ovarian 27.1% | OVCAR-3 ovarian 70.9% | HS 578T breast 77.8% | NCI/ADR-RES ovarian 42% | T-47D breast 57.9% | BT-549 breast 75.6% | MDA-MB-435 melanoma 70.3% | SW-620 colon 32.1% | HCT-116 colon 14.7% | KM12 colon 77.1%
active: SR leukemia -9.22% | RPMI-8226 leukemia -28.5% | MCF7 breast -20.8% | HCC-2998 colon -79%

COc1cc(/C=C2\C(=O)N(CCCCn3c4ccccc4c(=O)c4ccccc43)c3ccccc32)cc(OC)c1O
active: MDA-MB-435 melanoma 6.24%
inactive: SR leukemia 14.7% | RPMI-8226 leukemia 35.2% | OVCAR-8 ovarian 50.1% | OVCAR-5 ovarian 91% | OVCAR-4 ovarian 56.1% | SK-OV-3 ovarian 97.1% | IGROV1 ovarian 52.3% | OVCAR-3 ovarian 31.6% | HS 578T breast 68.8% | NCI/ADR-RES ovarian 48.6% | T-47D breast 66.1% | BT-549 breast 51.1% | SW-620 colon 47.4% | MCF7 breast 22.8% | HCT-116 colon 57.6% | HCC-2998 colon 92.4% | KM12 colon 58.4%

COc1cc2nc3cc([N+](=O)[O-])ccc3c(NCCNCC(C)(C)O)c2cc1OC
inactive: SK-OV-3 ovarian 17.8% | NCI/ADR-RES ovarian 55%
active: SR leukemia -12.2% | RPMI-8226 leukemia -8.62% | OVCAR-8 ovarian -3.94% | OVCAR-5 ovarian 8.33% | OVCAR-4 ovarian -31.8% | IGROV1 ovarian -15.9% | OVCAR-3 ovarian -31.2% | HS 578T breast -2.1% | T-47D breast -3.16% | BT-549 breast -75.6% | MDA-MB-435 melanoma -86.8% | SW-620 colon -15.2% | MCF7 breast -14.1% | HCT-116 colon -20.9% | HCC-2998 colon -53.3% | KM12 colon -7.24%

COC1/C=C/OC2(C)Oc3c(C)c(O)c4c(O)c(c(C=NOC(c5ccccc5)c5ccccc5)c(O)c4c3C2=O)NC(=O)/C(C)=C/C=C/C(C)C(O)C(C)C(O)C(C)C(OC(C)=O)C1C (centres undefined)
inactive: OVCAR-8 ovarian 24.8% | OVCAR-5 ovarian 38.1% | OVCAR-4 ovarian 15.2% | IGROV1 ovarian 29.8% | OVCAR-3 ovarian 11.9% | NCI/ADR-RES ovarian 28.9% | BT-549 breast 32.7% | MDA-MB-435 melanoma 11.5% | SW-620 colon 18.3% | MCF7 breast 10.9% | HCT-116 colon 10.9%
active: SR leukemia -5.09% | RPMI-8226 leukemia 3.28% | SK-OV-3 ovarian -34% | HS 578T breast -5.16% | T-47D breast -82.7% | HCC-2998 colon -38.8% | KM12 colon 5.8%

C=C(CNCCO)[C@@H]1CC[C@]2(CO)CC[C@]3(C)[C@H](CC[C@@H]4[C@@]5(C)CCC(NCCc6ccc(O)cc6)C(C)(C)[C@@H]5CC[C@]43C)[C@@H]12 (some centres undefined)
inactive: NCI/ADR-RES ovarian 33.4%
active: SR leukemia -50.6% | RPMI-8226 leukemia -51.3% | OVCAR-8 ovarian -76.8% | OVCAR-5 ovarian 0.392% | OVCAR-4 ovarian -27.1% | SK-OV-3 ovarian -73.2% | IGROV1 ovarian -61.5% | OVCAR-3 ovarian -64.3% | HS 578T breast -55.9% | T-47D breast -66.1% | BT-549 breast -79.2% | MDA-MB-435 melanoma -95.5% | SW-620 colon -75.1% | MCF7 breast -73.4% | HCT-116 colon -94.4% | HCC-2998 colon -94.8% | KM12 colon -81.2%

O=C1c2cccc3cccc(c23)C(=O)N1N1C(=O)c2cccc3c(N4CCNCC4)ccc(c23)C1=O
active: SR leukemia -6.4%
inactive: RPMI-8226 leukemia 68.8% | OVCAR-8 ovarian 82.6% | OVCAR-5 ovarian 121% | OVCAR-4 ovarian 116% | SK-OV-3 ovarian 104% | IGROV1 ovarian 91.2% | OVCAR-3 ovarian 101% | HS 578T breast 85.9% | NCI/ADR-RES ovarian 82.6% | T-47D breast 93.6% | BT-549 breast 89.8% | MDA-MB-435 melanoma 99.9% | SW-620 colon 78.7% | MCF7 breast 29% | HCT-116 colon 58.1% | KM12 colon 82.2%

CCCCCCCCCCCCCCCCCCOc1cccc(CC(=O)OCC[N+](CC)(CC)CC)c1
inactive: SR leukemia 53% | RPMI-8226 leukemia 35.4% | OVCAR-8 ovarian 41.4% | OVCAR-5 ovarian 71.3% | OVCAR-4 ovarian 27.6% | SK-OV-3 ovarian 103% | IGROV1 ovarian 37.1% | OVCAR-3 ovarian 77.7% | HS 578T breast 60.8% | NCI/ADR-RES ovarian 103% | T-47D breast 52.7% | BT-549 breast 86.9% | MDA-MB-435 melanoma 82.1% | SW-620 colon 78.6% | MCF7 breast 32.7% | KM12 colon 83.3%

C[C@@H]1CC[C@@H]2[C@@H]1[C@H](OC(=O)/C=C/c1ccccc1)[C@]1(c3ccccc3)C[C@@H](NC(=O)CO)[C@@]2(C)O1
inactive: SR leukemia 90.4% | RPMI-8226 leukemia 92.2% | OVCAR-8 ovarian 93.9% | OVCAR-5 ovarian 98.5% | OVCAR-4 ovarian 97.2% | SK-OV-3 ovarian 90.4% | IGROV1 ovarian 102% | OVCAR-3 ovarian 108% | HS 578T breast 92% | NCI/ADR-RES ovarian 93% | T-47D breast 93.3% | BT-549 breast 114% | MDA-MB-435 melanoma 100% | SW-620 colon 104% | MCF7 breast 79.4% | HCC-2998 colon 104% | KM12 colon 94.8%

Cc1n(Cc2ccc3ccccc3c2)c(Cl)c(Cl)[n+]1Cc1ccc2ccccc2c1
inactive: OVCAR-8 ovarian 19.1% | OVCAR-5 ovarian 51.1% | SK-OV-3 ovarian 65.5% | HS 578T breast 46.6% | NCI/ADR-RES ovarian 98.8% | T-47D breast 10.3% | BT-549 breast 26.8% | SW-620 colon 40.5% | MCF7 breast 21.4% | HCT-116 colon 18.2%
active: SR leukemia 6.73% | RPMI-8226 leukemia -16.8% | OVCAR-4 ovarian 3.21% | IGROV1 ovarian -8.24% | OVCAR-3 ovarian 5.54% | MDA-MB-435 melanoma -2.29% | KM12 colon 0.454%

CCN1C(=O)N(c2ccccc2)C2NC(=S)N(/N=C/C=C/c3ccccc3)C21 (centres undefined)
active: SR leukemia 7.28% | RPMI-8226 leukemia -20.1% | OVCAR-8 ovarian 5.29% | OVCAR-3 ovarian 8.14% | NCI/ADR-RES ovarian 2.91% | BT-549 breast -8.95% | MDA-MB-435 melanoma -35.1% | MCF7 breast 3.24%
inactive: OVCAR-5 ovarian 59.7% | OVCAR-4 ovarian 34.3% | SK-OV-3 ovarian 24% | IGROV1 ovarian 20.8% | HS 578T breast 16.1% | T-47D breast 38.2% | SW-620 colon 26.5% | KM12 colon 21%
